From PubChem
This is a sample that favours compounds with a hit; in the whole collection about 10% have one here.
3T3 cytotox – kills NIH 3T3 cells | Potency, µM (titrated, usually from 96.7 µM), inactives show top-dose activity change, negative = cytotoxicity, most hits filed as inhibitors | NIH 3T3 viability, CellTiter-Glo ATP luminescence, 48-72 h | hit rate 4.3% among 94,000; note: nearly all actives have a fitted effect of over 55% in size
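Luminescent ATP readout (CellTiter-Glo, 10 min RT) after 48 or 72 hr compound exposure of NIH 3T3 cells seeded at 400 cells/well in 1536-well format; quantitative HTS.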
NPR1 antag – human Npr1 receptor antagonism; hit rate 1.6% among 76,000; P16066; Potency, µM (doses to about 46.3 µM), inactives show at the top dose activity change, negative = inhibition, hits mostly inhibitors; HEK293 hNpr1 GloSensor cGMP, ANP-stimulated luminescence; AID 1347048; calls by dose curve; note: nearly all actives have a fitted effect of over 60% in size
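HEK293 cells stably expressing human Npr1 and cGMP GloSensor pGS-40F, loaded 2 h with 2% GloSensor reagent, given compound 30 min at room temperature. Luminescence read before and 20 min after 0.1 nM hNppA.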
Luciferase inh – blocks purified firefly luciferase enzyme activity | Potency, µM (series often up to 115 µM), usual class: inhibitors | purified P. pyralis luciferase, luminescence, biochemical | P08659 | hit rate 2.5% among 76,000; note: nearly all actives have a fitted effect of over 65% in size
Target sequence (P08659 whole entry, looked up): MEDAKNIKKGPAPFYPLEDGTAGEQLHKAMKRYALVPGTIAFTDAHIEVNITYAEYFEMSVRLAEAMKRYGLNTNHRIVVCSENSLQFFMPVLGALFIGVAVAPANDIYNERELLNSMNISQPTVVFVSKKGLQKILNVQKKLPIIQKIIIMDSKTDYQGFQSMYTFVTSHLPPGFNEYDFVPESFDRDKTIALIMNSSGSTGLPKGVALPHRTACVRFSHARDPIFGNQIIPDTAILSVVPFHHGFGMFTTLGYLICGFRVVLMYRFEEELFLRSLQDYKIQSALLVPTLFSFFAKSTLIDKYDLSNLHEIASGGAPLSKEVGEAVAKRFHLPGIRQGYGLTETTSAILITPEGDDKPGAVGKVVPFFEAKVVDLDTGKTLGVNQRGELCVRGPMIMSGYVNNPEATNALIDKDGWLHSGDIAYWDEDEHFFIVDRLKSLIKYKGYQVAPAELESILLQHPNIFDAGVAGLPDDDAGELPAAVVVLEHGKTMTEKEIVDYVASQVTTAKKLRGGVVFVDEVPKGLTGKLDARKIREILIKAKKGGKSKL
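Purified P. pyralis luciferase (10nM final) in 50mM Tris acetate pH 7.5, 10mM Mg acetate, 0.01% Tween-20, 0.05% BSA with 10uM D-luciferin and 10uM ATP. Compounds titrated qHTS. Luminescence imaged on CCD.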
GPT2 inh – inhibitors of human GPT2 alanine aminotransferase; hit rate 0.25% among 100,000; Potency, µM (highest dose often 57.7 µM), for inactives: at the highest dose activity change, negative = inhibition, most hits filed as inhibitors; Recombinant GPT2, coupled pyruvate oxidase/HRP Amplex Red fluorescence; note: nearly all actives have a fitted effect of over 60% in size
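Recombinant GPT2 (10ng/uL) with 250uM a-KG and 2mM L-alanine, 30 min at room temperature, in HEPES pH 7.5 buffer. Pyruvate detected by pyruvate oxidase/HRP/Amplex Red fluorescence after 30 min in the dark; AOA (50uM) as positive control.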
HEK293 tox – HEK 293 cell cytotoxicity | hit rate 6.6% among 94,000 | HEK 293 viability, ATP luminescence (CellTiter-Glo), 48-72 h | Potency, µM (titrated, usually from 115 µM), without a hit: top-dose activity change, negative = cytotoxicity, hits mostly inhibitors | AID 1345083; note: nearly all actives have a fitted effect of over 60% in size
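ATP-coupled CellTiter-Glo luminescence served as viability read-out, recorded 10 min after reagent addition at room temperature. HEK 293 cells, 250 cells/well, had been incubated with pintool-transferred compound for 48 or 72 hr at 37 degree Celsius.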
Numbers without * were called inactive; [ ] = another dose, or the depositor's remark. Unless noted, calls come from the whole dose curve; as a rule, active = well fitted curve in the direction sought with a large enough effect; inconclusive = small, poorly fitted or top-dose-only effect, or another doubt; inactive = no such curve, though single readings can be large; an effect the other way counts as inactive or inconclusive. % is set by controls: 0 for no effect and ±100 for the full control effect; potency is the fitted concentration of half-maximal effect.

COc1ccc(C(=O)NC2CCN(c3cc(-c4ccc(Cl)cc4)[nH]n3)C2)cn1 (centres undefined) was read as 3T3 cytotox inconclusive, NPR1 antag -25%, Luciferase inh inactive, GPT2 inh inconclusive and HEK293 tox inconclusive.
`CN1c2cc(C(=O)N3CCN(c4cccc(Cl)c4)CC3)ccc2C(=O)N2CCCCC21` (centres undefined) gave 3T3 cytotox inconclusive, NPR1 antag -2%, Luciferase inh inactive, GPT2 inh inactive and HEK293 tox 45µM*.
Screening c1ccc(-c2cnc(Nc3ccncc3)c3c2CCO3)cc1 returned 3T3 cytotox 45µM*, NPR1 antag 25µM*, Luciferase inh 28µM*, GPT2 inh inactive and HEK293 tox 79µM*.
Screening CN1C(=O)C(c2ccccc2)CC12CCN(C(=O)CNC(N)=O)CC2 (centres undefined) returned 3T3 cytotox 2%, NPR1 antag -3%, Luciferase inh inactive, GPT2 inh -5% and HEK293 tox -13%.
Screening O=C(Nc1nccs1)c1ccc2c(c1)OCCN(C1CCC1)C2 returned 3T3 cytotox inconclusive, NPR1 antag -3%[70.6 µM], Luciferase inh 22µM*, GPT2 inh 0%[88.5 µM] and HEK293 tox inconclusive.
CCOC(=O)C1(Cc2ccccc2Cl)CCN(C(=O)c2ccsc2)CC1 was read as 3T3 cytotox -25%, NPR1 antag -11%, Luciferase inh 25µM*, GPT2 inh -42% and HEK293 tox 79µM*.
Cc1cc(-c2cc3c(ccn3C(C)C)c(C(=O)NCc3c(C)cc(C)[nH]c3=O)n2)ccn1 was read as 3T3 cytotox 45µM*, NPR1 antag -8%[70.6 µM], Luciferase inh inactive, GPT2 inh 2%[88.5 µM] and HEK293 tox 45µM*.
`O=C(c1nc(-c2cccc(C(F)(F)F)c2)c2ccccn12)N1CCCC1` gave 3T3 cytotox inconclusive, NPR1 antag -9%, Luciferase inh inactive, GPT2 inh -25% and HEK293 tox 40µM*.
Screening Cc1ccc(C(=O)N2CCCC(c3nc(-c4cccnc4)no3)CCNC(=O)CC2)cn1 (centres undefined) returned 3T3 cytotox -19%, NPR1 antag -3%, Luciferase inh inactive, GPT2 inh inactive and HEK293 tox -19%.
Screening COCCNC[C@@H]1C=C(C)[C@H](Cc2nnc(-c3ccc(N(C)C)cc3)o2)C[C@H]1C(C)C returned 3T3 cytotox 40µM*, NPR1 antag -1%[70.6 µM], Luciferase inh inactive, GPT2 inh -6%[88.5 µM] and HEK293 tox 25µM*.
Screening COCc1nc(NCCc2nc3ccccc3s2)cc(C2CC(N)C2)n1 (centres undefined) returned 3T3 cytotox 0%, NPR1 antag -2%, Luciferase inh inactive, GPT2 inh inactive and HEK293 tox inactive.
For COc1ccc(C(=O)N[C@H]2C[C@@H](c3nc(-c4ccc(Cl)cc4)no3)N(C)C2)cc1 the results were 3T3 cytotox inconclusive, NPR1 antag inconclusive, Luciferase inh inconclusive, GPT2 inh inactive and HEK293 tox 56µM*.
c1ccc(-c2noc(CC3CCOC4(CCN(Cc5cccnc5)CC4)C3)n2)cc1 (centres undefined) was read as 3T3 cytotox inconclusive, NPR1 antag inconclusive, Luciferase inh inactive, GPT2 inh 5% and HEK293 tox 25µM*.
CC(=O)NC1(C)CCN(Cc2ccccc2-c2cccc(C(C)=O)c2)C1 (centres undefined) was read as 3T3 cytotox inconclusive, NPR1 antag 1%[70.6 µM], Luciferase inh inactive, GPT2 inh inactive and HEK293 tox inconclusive.
For COCc1ccc2c(c1)c(OC(C)(C)C(=O)NCc1cnccn1)nn2Cc1cccnc1 the results were 3T3 cytotox inconclusive, NPR1 antag 9%, Luciferase inh inactive, GPT2 inh -19% and HEK293 tox 1%.
Screening COc1ccc(CN2CCNc3cc(Nc4cccnc4)ncc3C2)cc1O returned 3T3 cytotox inconclusive, NPR1 antag 0%[70.6 µM], Luciferase inh inactive, GPT2 inh 0%[88.5 µM] and HEK293 tox inconclusive.
`Cc1cc(C)c(CNC(=O)c2cc(-c3ccccc3)cc3c2OCCN3C(C)C)c(=O)[nH]1` gave 3T3 cytotox 22µM*, NPR1 antag -9%[70.6 µM], Luciferase inh inactive, GPT2 inh -18%[88.5 µM] and HEK293 tox 32µM*.
`Cc1nn2c(c1-c1ccccc1OCc1ccccc1)N(C(=O)CN1CCOCC1)CCC2` gave 3T3 cytotox inconclusive, NPR1 antag -19%, Luciferase inh inactive, GPT2 inh 0% and HEK293 tox -5%.
CC1Oc2ccc(NC(=O)c3c(F)cccc3F)cc2CN(Cc2ccc(Cl)cc2)C1=O (centres undefined) was read as 3T3 cytotox inconclusive, NPR1 antag -27%, Luciferase inh inactive, GPT2 inh inactive and HEK293 tox 16µM*.
Screening COc1ccc(-c2ccc3c(c2)C(=O)N2CCN(C(=O)CC(C)(C)C)C[C@@H]2C(=O)N3)cc1 returned 3T3 cytotox inconclusive, NPR1 antag -1%[70.6 µM], Luciferase inh inactive, GPT2 inh -19%[88.5 µM] and HEK293 tox inconclusive.
`O=C(Cc1ccc(F)cc1)N1CCC2(CC1)CC(=O)N(c1ccccc1)c1ccccc1O2` gave 3T3 cytotox 40µM*, NPR1 antag -9%, Luciferase inh inactive, GPT2 inh inactive and HEK293 tox 40µM*.
For Cc1cccc(-c2noc([C@@H]3Cc4nc[nH]c4CN3C(=O)Nc3cccc(C#N)c3)n2)c1 the results were 3T3 cytotox 63µM*, NPR1 antag -21%[70.6 µM], Luciferase inh 35µM*, GPT2 inh -4%[88.5 µM] and HEK293 tox 89µM*.
CC1(COc2cccnc2)COc2ccc(C(=O)NCCc3ccccc3)cc2N1 (centres undefined) was read as 3T3 cytotox inconclusive, NPR1 antag 8.9µM*, Luciferase inh inconclusive, GPT2 inh 3%[88.5 µM] and HEK293 tox inconclusive.
For CCOC(=O)C1CCN(C(=O)c2ccc3oc(-c4cccc(C)n4)nc3c2)CC1 the results were 3T3 cytotox -11%[138 µM], GPT2 inh -12%[88.5 µM] and HEK293 tox -28%[172 µM].
For O=C(c1nnc(COc2cc(F)cc(F)c2)n1-c1ccccc1)N1CCC[C@@H]1c1cccc(F)c1 the results were 3T3 cytotox 40µM*, NPR1 antag -2%, Luciferase inh inactive, GPT2 inh 2% and HEK293 tox inconclusive.
For COCCOc1ncccc1-c1noc([C@@H]2CCCN2Cc2ccc(C(=O)O)cc2)n1 the results were 3T3 cytotox -10%[138 µM], NPR1 antag -13%[70.6 µM], Luciferase inh inactive, GPT2 inh -8%[88.5 µM] and HEK293 tox 4%[172 µM].
O=C(NCc1ccc(Cl)cc1)c1ccc2nnc(-c3cc(C(F)(F)F)cc(C(F)(F)F)c3)n2c1 was read as 3T3 cytotox inconclusive, GPT2 inh inactive and HEK293 tox 14µM*.
`Cc1nonc1C1CCCN1c1ccc(-c2nc(COc3ccccc3)no2)cn1` (centres undefined) gave 3T3 cytotox inconclusive, NPR1 antag -16%, Luciferase inh inactive, GPT2 inh 5% and HEK293 tox inconclusive.
